Laboratory results published in the supplement of paper PMC10849652.
Of roughly 7,900 targets only a part is listed; those with a hit were picked by preference. About 0.6% of all pairs of compound and target were hits. A number with no mark means an inactive call.

Experiments:
Assay in all cases: log2 fold change, soluble protein after heating vs DMSO (PISA); higher = thermal stabilisation; K562 cells, 10 uM, 30 min; active = over 0.2 and 3.5 SD of the protein, either way, in both replicates (recomputed)
[1] = compound: CC[C@@H]1C(=O)N(C)c2cnc(Nc3ccc(C(=O)NC4CCN(C)CC4)cc3OC)nc2N1C1CCCC1
How it was run: (§1)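 Soluble protein was defined as the supernatant after 21,000xg for 90 min. It came from K562 cells at 2×10^6 cells/mL given 10 μM compound for 30 min, heated in aliquots for 3 min across 48°C-58°C, pooled, and extracted in PBS with 0.5% NP-40 at 4°C, and was quantified by TMTpro 16plex LC-MS/MS with equalised channel sums. Thermal stability against control samples, from duplicates, is reported as log2 fold change.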

volasertib = compound: CC[C@@H]1C(=O)N(C)c2cnc(Nc3ccc(C(=O)N[C@H]4CC[C@H](N5CCN(CC6CC6)CC5)CC4)cc3OC)nc2N1C(C)C [volasertib]
How it was run: as §1

[2] = compound: CC[C@H](C)N1C=C(C2=C(C=C(C=C21)C3=CN=C(C=C3)N4CCNCC4)C(=O)NCC5=C(C=C(NC5=O)C)C)C
How it was run: as §1

epoxomicin = compound: CC[C@H](C)[C@@H](C(=O)N[C@@H]([C@@H](C)O)C(=O)N[C@@H](CC(C)C)C(=O)[C@]1(CO1)C)NC(=O)[C@H]([C@@H](C)CC)N(C)C(=O)C [epoxomicin]
How it was run: as §1

[3] = compound: CCn1c(C(=O)N(C2CC2)C2CC2)cc2c3c(ncn3C)c(Nc3cc(C)n(C)n3)nc21
How it was run: as §1

[4] = compound: CCn1cc(-c2ccnc3[nH]c(-c4cccc(CN(C)C)c4)cc23)c(-c2ccc(NC(=O)N(C)C)cc2)n1
How it was run: as §1

[5] = compound: CN(C)CC(=O)Nc1ccc2[nH]c(=O)c3ccccc3c2c1
How it was run: as §1

rosiglitazone = compound: CN(CCOC1=CC=C(C=C1)C[C@H]2C(=O)NC(=O)S2)C3=CC=CC=N3 (racemic) [rosiglitazone]
How it was run: as §1

[6] = compound: CN1C2=C(C3=C1C(=O)N(N=C3)CC4=CC(=CC=C4)N)SC(=C2)S(=O)C
How it was run: as §1

[7] = compound: CN1CCC(CNc2ccc3ncc(-c4cccc(OC(F)(F)F)c4)n3n2)CC1
How it was run: as §1

saracatinib = compound: CN1CCN(CCOc2cc(OC3CCOCC3)c3c(Nc4c(Cl)ccc5c4OCO5)ncnc3c2)CC1 [saracatinib]
How it was run: as §1

sotrastaurin = compound: CN1CCN(c2nc(C3=C(c4c[nH]c5ccccc45)C(=O)NC3=O)c3ccccc3n2)CC1 [sotrastaurin]
How it was run: as §1

alvocidib = compound: CN1CC[C@H](c2c(O)cc(O)c3c(=O)cc(-c4ccccc4Cl)oc23)[C@H](O)C1 [alvocidib]
How it was run: as §1

Tubastatin A = compound: CN1CCc2c(c3ccccc3n2Cc2ccc(C(=O)NO)cc2)C1 [Tubastatin A]
How it was run: as §1

[8] = compound: CNC(=O)C1=CC=CC=C1NC2=NC(=NC=C2Cl)NC3=C(C=C(C=C3)N4CCOCC4)OC
How it was run: as §1

defactinib = compound: CNC(=O)c1ccc(Nc2ncc(C(F)(F)F)c(NCc3nccnc3N(C)S(C)(=O)=O)n2)cc1 [defactinib]
How it was run: as §1

rucaparib = compound: CNCc1ccc(-c2[nH]c3cc(F)cc4c3c2CCNC4=O)cc1 [rucaparib]
How it was run: as §1

[9] = compound: CNc1nc(-c2ccc3c(N)n[nH]c3c2)cc(N2C[C@@H](C(=O)NC3CCCCC3)CC[C@H]2C)n1
How it was run: as §1

encorafenib = compound: COC(=O)N[C@@H](C)CNc1nccc(-c2cn(C(C)C)nc2-c2cc(Cl)cc(NS(C)(=O)=O)c2F)n1 [encorafenib]
How it was run: as §1

[10] = compound: COC(=O)[C@H](CCSC)NC(=O)C1=C(C=C(C=C1)NC[C@H](CS)N)C2=CC=CC=C2
How it was run: as §1

UniProt P11586, sequence (P11586 whole entry, looked up): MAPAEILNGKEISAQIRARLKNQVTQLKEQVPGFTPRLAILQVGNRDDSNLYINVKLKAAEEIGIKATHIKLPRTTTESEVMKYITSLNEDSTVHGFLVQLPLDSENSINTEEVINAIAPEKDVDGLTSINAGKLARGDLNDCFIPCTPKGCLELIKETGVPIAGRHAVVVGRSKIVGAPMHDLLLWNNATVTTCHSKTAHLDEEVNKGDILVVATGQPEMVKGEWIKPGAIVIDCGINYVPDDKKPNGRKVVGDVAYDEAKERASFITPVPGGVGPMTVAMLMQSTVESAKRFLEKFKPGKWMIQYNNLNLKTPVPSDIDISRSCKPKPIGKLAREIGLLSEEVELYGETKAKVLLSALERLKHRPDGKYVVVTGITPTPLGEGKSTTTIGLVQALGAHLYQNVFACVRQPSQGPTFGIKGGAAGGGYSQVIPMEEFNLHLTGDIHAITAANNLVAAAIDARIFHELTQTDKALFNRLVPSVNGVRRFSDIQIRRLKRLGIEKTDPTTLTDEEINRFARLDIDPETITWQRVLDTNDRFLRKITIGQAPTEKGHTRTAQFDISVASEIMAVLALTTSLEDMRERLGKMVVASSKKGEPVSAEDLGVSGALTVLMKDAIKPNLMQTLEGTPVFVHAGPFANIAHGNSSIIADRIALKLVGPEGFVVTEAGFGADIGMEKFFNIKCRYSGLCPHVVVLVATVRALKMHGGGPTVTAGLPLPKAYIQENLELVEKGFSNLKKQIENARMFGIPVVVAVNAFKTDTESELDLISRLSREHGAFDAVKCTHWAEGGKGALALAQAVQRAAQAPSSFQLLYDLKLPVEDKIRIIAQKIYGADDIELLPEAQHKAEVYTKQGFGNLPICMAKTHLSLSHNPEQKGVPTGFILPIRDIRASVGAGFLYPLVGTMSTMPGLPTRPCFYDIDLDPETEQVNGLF
UniProt Q7L1V2, sequence (Q7L1V2 whole entry, looked up): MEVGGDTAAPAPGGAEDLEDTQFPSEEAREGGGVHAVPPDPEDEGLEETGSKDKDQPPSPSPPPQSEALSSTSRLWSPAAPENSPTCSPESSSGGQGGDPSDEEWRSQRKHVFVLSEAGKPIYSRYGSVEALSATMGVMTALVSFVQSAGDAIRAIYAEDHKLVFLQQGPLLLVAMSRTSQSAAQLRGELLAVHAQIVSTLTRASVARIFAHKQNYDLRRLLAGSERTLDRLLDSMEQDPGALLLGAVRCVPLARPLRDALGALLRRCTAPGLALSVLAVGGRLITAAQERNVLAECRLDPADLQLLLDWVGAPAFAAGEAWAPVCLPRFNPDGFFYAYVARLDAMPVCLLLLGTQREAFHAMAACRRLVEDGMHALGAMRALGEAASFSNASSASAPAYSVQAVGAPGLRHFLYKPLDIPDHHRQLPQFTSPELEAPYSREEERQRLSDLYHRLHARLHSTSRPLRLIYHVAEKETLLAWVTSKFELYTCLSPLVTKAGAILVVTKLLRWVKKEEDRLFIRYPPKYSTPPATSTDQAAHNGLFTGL
UniProt Q9UMY1, sequence (Q9UMY1 whole entry, looked up): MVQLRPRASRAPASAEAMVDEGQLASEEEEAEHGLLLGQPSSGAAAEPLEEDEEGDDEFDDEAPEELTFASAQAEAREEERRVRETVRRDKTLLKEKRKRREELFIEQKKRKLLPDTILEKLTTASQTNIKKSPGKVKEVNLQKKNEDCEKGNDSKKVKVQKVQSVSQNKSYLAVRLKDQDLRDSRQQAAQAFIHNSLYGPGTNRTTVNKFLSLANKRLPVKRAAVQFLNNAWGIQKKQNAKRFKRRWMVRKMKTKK
UniProt Q9HCE1, sequence (Q9HCE1 whole entry, looked up): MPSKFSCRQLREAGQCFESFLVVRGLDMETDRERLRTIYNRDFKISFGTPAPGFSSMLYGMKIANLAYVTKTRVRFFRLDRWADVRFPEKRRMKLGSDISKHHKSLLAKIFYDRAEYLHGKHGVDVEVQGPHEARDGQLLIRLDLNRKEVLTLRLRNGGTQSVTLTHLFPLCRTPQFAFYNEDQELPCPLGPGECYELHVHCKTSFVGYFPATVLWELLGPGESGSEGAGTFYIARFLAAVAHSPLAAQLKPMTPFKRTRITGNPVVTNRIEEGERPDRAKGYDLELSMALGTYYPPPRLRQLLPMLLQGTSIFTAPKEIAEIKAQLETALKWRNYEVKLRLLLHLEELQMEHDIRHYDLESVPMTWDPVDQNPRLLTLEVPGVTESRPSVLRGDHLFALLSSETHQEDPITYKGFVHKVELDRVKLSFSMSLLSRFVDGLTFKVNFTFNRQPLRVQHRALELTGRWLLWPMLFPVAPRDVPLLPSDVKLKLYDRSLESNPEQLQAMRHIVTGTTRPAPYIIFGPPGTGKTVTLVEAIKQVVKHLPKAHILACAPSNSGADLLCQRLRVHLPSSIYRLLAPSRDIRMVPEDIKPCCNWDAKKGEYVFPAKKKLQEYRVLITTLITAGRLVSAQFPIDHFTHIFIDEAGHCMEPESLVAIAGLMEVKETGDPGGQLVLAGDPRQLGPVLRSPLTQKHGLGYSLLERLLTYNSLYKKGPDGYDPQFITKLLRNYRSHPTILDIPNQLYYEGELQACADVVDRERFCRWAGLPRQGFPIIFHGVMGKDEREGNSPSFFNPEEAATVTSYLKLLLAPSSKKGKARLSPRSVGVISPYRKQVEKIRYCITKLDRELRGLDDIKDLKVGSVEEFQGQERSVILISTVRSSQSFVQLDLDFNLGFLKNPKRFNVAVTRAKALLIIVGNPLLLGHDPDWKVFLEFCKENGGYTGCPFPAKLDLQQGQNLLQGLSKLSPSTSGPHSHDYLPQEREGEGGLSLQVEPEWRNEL
UniProt Q92692, sequence (Q92692 whole entry, looked up): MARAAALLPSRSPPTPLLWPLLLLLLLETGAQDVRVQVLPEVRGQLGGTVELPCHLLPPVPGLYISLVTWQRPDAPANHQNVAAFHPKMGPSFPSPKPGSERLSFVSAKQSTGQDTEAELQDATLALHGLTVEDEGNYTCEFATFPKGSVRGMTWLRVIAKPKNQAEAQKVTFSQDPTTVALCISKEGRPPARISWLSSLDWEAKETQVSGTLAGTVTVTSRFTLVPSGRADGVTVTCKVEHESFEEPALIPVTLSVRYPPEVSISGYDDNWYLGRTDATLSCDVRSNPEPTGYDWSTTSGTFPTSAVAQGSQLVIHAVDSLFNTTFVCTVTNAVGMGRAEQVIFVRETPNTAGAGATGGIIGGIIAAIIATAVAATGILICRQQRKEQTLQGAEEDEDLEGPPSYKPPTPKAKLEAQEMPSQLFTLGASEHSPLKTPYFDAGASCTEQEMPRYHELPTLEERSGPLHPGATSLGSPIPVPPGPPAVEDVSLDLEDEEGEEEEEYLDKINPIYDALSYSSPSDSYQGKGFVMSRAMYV
UniProt Q9BV86, sequence (Q9BV86 whole entry, looked up): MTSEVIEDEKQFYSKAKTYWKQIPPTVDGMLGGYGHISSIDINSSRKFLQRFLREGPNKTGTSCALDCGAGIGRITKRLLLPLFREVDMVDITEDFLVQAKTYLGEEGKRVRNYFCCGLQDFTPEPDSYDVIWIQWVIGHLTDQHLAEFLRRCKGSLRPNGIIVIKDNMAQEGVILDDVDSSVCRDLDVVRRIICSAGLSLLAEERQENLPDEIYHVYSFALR
UniProt Q96I59, sequence (Q96I59 whole entry, looked up): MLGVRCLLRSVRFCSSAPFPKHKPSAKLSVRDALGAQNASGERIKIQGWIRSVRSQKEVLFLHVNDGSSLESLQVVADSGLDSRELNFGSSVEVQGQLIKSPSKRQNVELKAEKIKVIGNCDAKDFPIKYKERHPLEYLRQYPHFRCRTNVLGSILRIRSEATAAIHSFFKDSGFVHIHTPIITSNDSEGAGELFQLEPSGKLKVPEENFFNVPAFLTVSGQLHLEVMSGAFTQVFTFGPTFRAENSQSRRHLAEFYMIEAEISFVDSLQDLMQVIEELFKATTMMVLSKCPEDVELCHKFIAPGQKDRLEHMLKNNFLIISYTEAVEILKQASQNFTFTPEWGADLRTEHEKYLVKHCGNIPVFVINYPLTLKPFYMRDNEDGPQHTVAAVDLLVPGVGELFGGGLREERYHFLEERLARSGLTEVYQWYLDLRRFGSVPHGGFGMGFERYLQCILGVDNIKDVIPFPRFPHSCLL
UniProt Q16621, sequence (Q16621 whole entry, looked up): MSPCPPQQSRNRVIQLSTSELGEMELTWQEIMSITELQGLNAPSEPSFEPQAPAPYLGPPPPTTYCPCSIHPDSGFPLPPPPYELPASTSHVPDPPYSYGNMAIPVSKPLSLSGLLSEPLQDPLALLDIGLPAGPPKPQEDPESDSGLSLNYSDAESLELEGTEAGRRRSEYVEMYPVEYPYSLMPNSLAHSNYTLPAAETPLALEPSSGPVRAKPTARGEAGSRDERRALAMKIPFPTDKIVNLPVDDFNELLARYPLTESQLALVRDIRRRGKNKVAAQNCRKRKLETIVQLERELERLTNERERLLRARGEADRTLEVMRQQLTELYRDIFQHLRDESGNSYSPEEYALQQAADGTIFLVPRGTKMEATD
UniProt O95169, sequence (O95169 whole entry, looked up): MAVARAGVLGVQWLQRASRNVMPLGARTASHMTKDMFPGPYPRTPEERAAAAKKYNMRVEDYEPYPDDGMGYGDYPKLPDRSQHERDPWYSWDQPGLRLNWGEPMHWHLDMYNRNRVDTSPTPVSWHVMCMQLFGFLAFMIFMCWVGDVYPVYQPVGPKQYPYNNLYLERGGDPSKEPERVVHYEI
UniProt Q5TFE4, sequence (Q5TFE4 whole entry, looked up): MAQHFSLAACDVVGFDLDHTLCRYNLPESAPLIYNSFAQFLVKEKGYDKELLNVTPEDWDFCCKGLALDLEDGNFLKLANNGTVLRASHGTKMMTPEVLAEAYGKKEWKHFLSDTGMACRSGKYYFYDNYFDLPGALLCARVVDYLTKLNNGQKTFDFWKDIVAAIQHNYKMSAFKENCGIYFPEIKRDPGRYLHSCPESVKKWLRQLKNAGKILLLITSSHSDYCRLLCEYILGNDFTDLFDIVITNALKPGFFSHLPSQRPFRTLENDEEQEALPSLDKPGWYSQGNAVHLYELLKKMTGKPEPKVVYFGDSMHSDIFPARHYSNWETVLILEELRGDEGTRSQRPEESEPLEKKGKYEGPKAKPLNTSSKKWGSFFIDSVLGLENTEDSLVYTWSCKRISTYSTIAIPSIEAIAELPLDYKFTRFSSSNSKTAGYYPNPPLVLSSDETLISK

Row | Target | log2 fold change [1] | log2 fold change (volasertib) | log2 fold change [2] | log2 fold change (epoxomicin) | log2 fold change [3] | log2 fold change [4] | log2 fold change [5] | log2 fold change (rosiglitazone) | log2 fold change [6] | log2 fold change [7] | log2 fold change (saracatinib) | log2 fold change (sotrastaurin) | log2 fold change (alvocidib) | log2 fold change (Tubastatin A) | log2 fold change [8] | log2 fold change (defactinib) | log2 fold change (rucaparib) | log2 fold change [9] | log2 fold change (encorafenib) | log2 fold change [10]
1 | NT5DC1 (UniProt Q5TFE4) | 0.165 | 0.051 | -0.026 | 0.045 | 0.015 | -0.054 | 0.014 | 0.008 | -0.037 | -0.063 | -0.012 | 0.026 | -0.049 | 0 | 0.115 | -0.004 | -0.057 | -0.058 | -0.029 | 0.037
2 | NME1 isoform 2 (UniProt P15531) | 0.061 | 0.046 | 0.03 | -0.01 | -0.087 | -0.134 | -0.028 | 0.024 | -0.184 | -0.039 | -0.156 | 0.049 | -0.103 | -0.024 | -0.087 | -0.01 | 0.035 | 0.069 | -0.032 | 0.041
3 | NARS2 (UniProt Q96I59) | -0.021 | -0.043 | 0.045 | 0.048 | 0.034 | -0.055 | 0.001 | 0.026 | -0.034 | -0.182 | -0.004 | 0.03 | -0.039 | -0.127 | -0.056 | 0.001 | -0.021 | -0.006 | 0.008 | -0.008
4 | MON1B (UniProt Q7L1V2) | -0.002 | -0.183 | -0.021 | -0.028 | -0.025 | 0.013 | -0.024 | 0.016 | -0.011 | -0.377 (active) | 0.005 | -0.028 | -0.057 | 0.048 | -0.011 | 0.016 | -0.015 | -0.036 | 0.037 | -0.013
5 | NTMT1 (UniProt Q9BV86) | -0.047 | -0.004 | 0.051 | 0.092 | 0.005 | -0.141 | 0.081 | -0.022 | -0.037 | 0.099 | -0.048 | 0.055 | -0.104 | -0.071 | -0.032 | -0.081 | 0.169 | 0.184 | 0.06 | -0.157
6 | NECTIN2 (UniProt Q92692) | 0.071 | 0.029 | -0.003 | 0.02 | 0.018 | -0.044 | -0.028 | -0.023 | -0.063 | 0.138 | 0.021 | 0.047 | -0.044 | -0.013 | -0.056 | -0.013 | -0.051 | 0.049 | -0.024 | 0.063
7 | NEDD4 isoform 4 (UniProt P46934) | -0.102 | -0.521 (active) | 0.008 | 0.008 | 0 | -0.031 | 0.015 | 0.065 | -0.01 | 0.049 | 0.116 | -0.026 | -0.09 | 0.037 | 0.041 | -0.108 | -0.099 | -0.026 | 0.049 | -0.009
8 | NDUFB8 (UniProt O95169) | 0.008 | -0.016 | -0.036 | 0.074 | 0.041 | 0.055 | 0.016 | 0.025 | 0 | 0.097 | -0.064 | 0.071 | -0.077 | -0.016 | 0.002 | -0.037 | 0.003 | -0.073 | 0.016 | -0.048
9 | NFE2 (UniProt Q16621) | -0.136 | -0.227 | 0.018 | 0.173 | 0.012 | 0.084 | 0.273 | 0 | -0.015 | -0.145 | 0.011 | -0.096 | -0.182 | 0.093 | -0.025 | -0.037 | -0.075 | -0.065 | 0.018 | -0.06
10 | MTHFD1 (UniProt P11586) | -0.074 | -0.002 | 0.035 | 0.067 | -0.011 | -0.159 | 0.051 | 0.024 | -0.057 | 0.004 | 0.004 | 0.018 | -0.055 | -0.009 | 0.003 | -0.046 | -0.032 | 0.058 | 0.04 | -0.036
11 | MRPS17 (UniProt Q9Y2R5) | -0.111 | -0.018 | 0.022 | -0.043 | -0.059 | 0.043 | 0.069 | 0.057 | 0.022 | -0.016 | -0.017 | -0.138 | 0.002 | 0.072 | 0.105 | 0.096 | 0.185 | 0.096 | 0.016 | -0.047
12 | NOL7 (UniProt Q9UMY1) | 0.226 | 0.417 | -0.086 | -0.338 | -0.019 | 0.232 | -0.123 | -0.154 | 0.316 | 0.237 | -0.057 | 0.017 | 0.379 | 0.161 | 0.032 | 0.303 | 0.312 | 0.098 | 0.1 | -0.042
13 | MOV10 (UniProt Q9HCE1) | 0.199 | 0.195 | -0.029 | -0.156 | 0.029 | 0.158 | -0.061 | -0.044 | 0.185 | 0.331 | 0.007 | 0.024 | 0.232 | 0.025 | 0.107 | 0.167 | 0.271 | 0 | 0.05 | 0.053
